From PubChem BioAssay AID493073 (Broad Institute, 2011)
The campaign covered roughly 1,200 compounds. About 810 (68%) were called active. So high a share suggests a set chosen from earlier hits. Not all results are given here. Measured potencies and affinities stand elsewhere. A number with no mark means an inactive call. No rule for the calls is given here.

assay: TRPM1 promoter luciferase signal decrease, dose response, MITF inhibitor project, cell-based, SK-MEL-5, cherry-picked, set 3 (AID 493073); conditions: SK-MEL-5 TRPM1 promoter luciferase, 24 h; series mostly up to 35 µM; activity change, negative = inhibition: at the top concentration

SMILES | activity change, negative = inhibition [%]
c1cnc(SCCOc2ccc3c(c2)CCC3)nc1 | 24.9
O=C(Nc1ccccn1)c1ccc(Br)s1 | 56.3
Cc1cc(N2CCOCC2)n2ncc(-c3ccccc3Cl)c2n1 | 102
CC(=C/c1ccco1)/C=N/N1CCN(c2ccccc2)CC1 | -79.5
CCN(CC(=O)Nc1ccc2c(c1)OCCO2)C(=O)c1ccc([N+](=O)[O-])s1 | -34.7
Cc1ccc(NC(=O)c2cc(N3C(=O)C=CC3=O)ccc2N2CCOCC2)cc1Cl | -88.5
CS(=O)(=O)N1CCN(c2nc3ccc(Cl)cc3s2)CC1 | 78.7
CCN(CC)C(=O)CCCOc1ccc(Cl)cc1Cl | 20.3
O=C(Nc1ccccc1F)C(=O)Nc1cccc2ccccc12 | 19.6
COc1cc2ccccc2cc1C(=O)Nc1ccc(N2CCN(C)CC2)cc1 | 138
CCOc1cccc(C(=O)NC2=NCCS2)c1 | 28
CCCOC(=O)c1ccc(NC(=O)C2CCCO2)cc1 (stereo unspecified) | 109
CCOc1ccc(N/C=C/C(=O)c2ccc(OC)c(OC)c2)cc1 | 105
O=[N+]([O-])c1cc(C(F)(F)F)ccc1NCCc1ccccn1 | 80.2
COc1cccc(NC(=O)c2cc3ccccc3cc2OC)c1 | 51.2
Cc1cccc(OCC(=O)Nc2cccc(O)c2)c1 | 60.4
COc1cccc(NC(=O)c2cnn(-c3ccccc3)c2C)c1 | -9.88
Cc1ccc(OCC(=O)Nc2cccc(C)n2)c(C)c1 | 69.9
O=C(/C=C/c1ccc2c(c1)OCCO2)c1ccccc1 | -51.6
O=C(Nc1ccccc1F)c1ccc2c(c1)OCO2 | -47.3
CC(=O)N(c1nnc(-c2cccc(C)c2)s1)C1CCCC1 | 101

SMILES | activity change, negative = inhibition [%]
C/C(=N\Nc1nccnc1Cl)c1ccc(O)c(C)c1 | 91.9
CCCOc1ccc(-c2c(=O)n(O)c3ccccc3[n+]2[O-])cc1 | 37.1
CN1CCN(CCCOc2ccc(-c3ccccc3)cc2)CC1 | 13.4
COc1ccc(C(=O)CN2Cc3ccccc3C2=N)cc1 | 76.8
O=C(c1ccc(F)cc1)N1CCC(c2ccccc2)C1 (stereo unspecified) | 104
COc1ccc2oc(=O)c(C(=O)Nc3ccccc3C)cc2c1 | -2.57
COc1ccc(NC(=O)c2cc3ccccc3oc2=O)c(OC)c1 | 52.2
COc1ccc(N/C=C\C(=O)c2ccc3ccccc3c2)cc1 | 88.6
COc1ccc(COC(=O)c2n[nH]c3ccccc23)cc1F | 47.7
Cc1ccc(C(CNS(=O)(=O)c2ccc(Br)cc2)N2CCN(C)CC2)cc1 (stereo unspecified) | -81.2
COc1ccc(/C=C/c2cc(C(F)(F)F)on2)cc1 | 107
Cc1cccc(OCc2nc3ccccc3n2C)c1 | -19.5
O=C(/C=C/c1ccc2c(c1)OCO2)N1CCCCC1 | 62.1
O=C(Nc1ccccc1)C1Cc2ccccc2CN1C(=O)c1ccco1 (stereo unspecified) | 73.5
CC(=O)Oc1ccc(C)cc1-n1nc2ccccc2n1 | 65.9
CC(C)C(=O)Nc1ccc2nn(-c3ccc(F)cc3)nc2c1 | 7.63
CCOCCCNC(=O)/C(C#N)=C/c1ccc([N+](=O)[O-])o1 | -96.3
Cc1nc(NCCOc2ccccc2)sc1C(=O)Nc1ccccc1 | 46.1
COc1ccc2oc(=N)c(C(=O)Nc3ccccc3Cl)cc2c1 | 21.5
CCOC(=O)c1sc(NC(=O)Nc2ccc(Cl)cc2)nc1C | 96.9
O=C(Cc1ccccc1)Nc1ccc(NC(=O)c2ccco2)nc1 | -37.9

SMILES | activity change, negative = inhibition [%]
CCOC(=O)c1ccc2nc(C)c(CCC(C)=O)c(Cl)c2c1 | 105
Cn1c(/C(C#N)=C/c2ccc(-c3ccc(S(N)(=O)=O)cc3)o2)nc2ccccc21 | -79.9
COc1ccc(/C=N/Nc2ccccn2)cc1OC | 97.2
S=c1[nH]nc(-c2ccco2)n1/N=C/C(Cl)=C/c1ccccc1 | 77.9
Nc1ccccc1SC1CC(=O)N(c2ccc3c(c2)OCCO3)C1=O (stereo unspecified) | 82.2
COc1ccccc1N1CCN(/N=C/c2cccc(Cl)c2)CC1 | 132
Cc1csc(NC(=O)Cc2c(F)cccc2Cl)n1 | 78.6
Clc1ccc(-c2noc(CN3CCOCC3)n2)cc1 | 81.6
O=C(CC(=O)c1ccccc1)Nc1ccccc1 | 12.2
Cc1ccc(NC(=O)c2cnc3ccccc3n2)cc1C | 44.3
COc1ccc(-c2noc(-c3cccs3)n2)cc1OC | 95.4
Cc1[nH]nc(Nc2ccc(Br)cc2)c1[N+](=O)[O-] | 91.7
CCOc1ccc2nc(NC(=O)Cc3cccs3)sc2c1 | 92.9
CCc1nc2oc3ccc(C)cc3c(=O)c2cc1C(=O)OC | 89.6
CS/C(N)=N/N=C/c1ccc2c(c1)OCO2 | 103
COc1cccc(/C=N/Nc2nc3ccccc3[nH]2)c1OC | 125
COc1ccccc1N1CCN(/N=C\c2ccccc2)CC1 | 104
CC(C)c1ccc(C(=O)Nc2cccnc2)cc1 | 12.8
COC(=O)c1ccc(/C=N/Nc2nc(C)c(C)s2)cc1 | 36
